Over roughly 8,300 sequences, “log2 fold change of degron read counts, EGFP-low vs EGFP+ sorted cells (limma voom), compound-induced degradation” has its median near -1.1; the highest 2% begin near 3.2. The full list was thinned out, with the highest values kept by preference.
B1: 46F_47E_49N_50Q_52G_53A_54G_55F_67L_, Q9UKT9 (peptide)
chain: FECNQCGAGFTQKGNLLRHIKL
B2: 46L_47L_49N_50Q_52G_53F_54Q_55C_67L_, Q9UKT9 (peptide)
chain: LLCNQCGFQCTQKGNLLRHIKL
B3: 46F_47Q_49N_50V_52G_53A_54Y_55F_67L_, Q9UKT9 (peptide)
chain: FQCNVCGAYFTQKGNLLRHIKL
B4: 46F_47I_49E_50I_52G_53H_54A_55F_67L_, Q9UKT9 (peptide)
chain: FICEICGHAFTQKGNLLRHIKL
B5: 46F_47R_49D_50Q_52G_53A_54C_55F_67L_, Q9UKT9 (peptide)
chain: FRCDQCGACFTQKGNLLRHIKL
B6: 46F_47H_49E_50I_52G_53H_54S_55F_67L_, Q9UKT9 (peptide)
chain: FHCEICGHSFTQKGNLLRHIKL
B7: 46F_47T_49N_50Q_52G_53H_54F_55F_67L_, Q9UKT9 (peptide)
chain: FTCNQCGHFFTQKGNLLRHIKL
B8: 46F_47I_49E_50I_52G_53R_54C_55F_67L_, Q9UKT9 (peptide)
chain: FICEICGRCFTQKGNLLRHIKL
B9: 46F_47C_49P_50V_52G_53A_54H_55F_67L_, Q9UKT9 (peptide)
chain: FCCPVCGAHFTQKGNLLRHIKL
B10: 46L_47R_49N_50Q_52G_53F_54F_55C_67L_, Q9UKT9 (peptide)
chain: LRCNQCGFFCTQKGNLLRHIKL
B11: 46F_47Y_49E_50I_52G_53A_54S_55F_67L_, Q9UKT9 (peptide)
chain: FYCEICGASFTQKGNLLRHIKL
B12: 46F_47Q_49E_50I_52G_53A_54S_55F_67L_, Q9UKT9 (peptide)
chain: FQCEICGASFTQKGNLLRHIKL
B13: 46F_47C_49E_50I_52G_53A_54S_55F_67L_, Q9UKT9 (peptide)
chain: FCCEICGASFTQKGNLLRHIKL
B14: 46F_47H_49E_50I_52G_53A_54S_55F_67L_, Q9UKT9 (peptide)
chain: FHCEICGASFTQKGNLLRHIKL
B15: 46F_47S_49E_50I_52G_53A_54S_55F_67L_, Q9UKT9 (peptide)
chain: FSCEICGASFTQKGNLLRHIKL
B16: 46F_47G_49E_50I_52G_53A_54S_55F_67L_, Q9UKT9 (peptide)
chain: FGCEICGASFTQKGNLLRHIKL
B17: 46F_47D_49E_50I_52G_53A_54S_55F_67L_, Q9UKT9 (peptide)
chain: FDCEICGASFTQKGNLLRHIKL
B18: 46F_47K_49E_50I_52G_53A_54S_55F_67L_, Q9UKT9 (peptide)
chain: FKCEICGASFTQKGNLLRHIKL
B19: 46F_47M_49E_50I_52G_53A_54S_55F_67L_, Q9UKT9 (peptide)
chain: FMCEICGASFTQKGNLLRHIKL

Target: T1, CRBN, Q96SW2
T1 chain: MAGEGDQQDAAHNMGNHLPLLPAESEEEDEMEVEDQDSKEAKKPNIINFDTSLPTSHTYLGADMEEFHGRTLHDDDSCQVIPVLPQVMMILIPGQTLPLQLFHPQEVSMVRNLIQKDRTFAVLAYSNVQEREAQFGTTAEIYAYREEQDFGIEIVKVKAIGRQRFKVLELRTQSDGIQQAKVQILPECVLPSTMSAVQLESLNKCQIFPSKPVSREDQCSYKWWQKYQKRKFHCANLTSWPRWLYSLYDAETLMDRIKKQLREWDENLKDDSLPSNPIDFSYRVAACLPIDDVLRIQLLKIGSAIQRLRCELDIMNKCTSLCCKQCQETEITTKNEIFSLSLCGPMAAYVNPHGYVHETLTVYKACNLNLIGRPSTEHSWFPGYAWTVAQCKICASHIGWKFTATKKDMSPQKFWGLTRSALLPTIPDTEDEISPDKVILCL
Experiment: log2 fold change of degron read counts, EGFP-low vs EGFP+ sorted cells (limma voom), compound-induced degradation; higher = more compound-induced degradation of the degron-EGFP fusion; degrons are variants of IKZF1/3 zinc finger 2; compound dose not given here
Conditions: Jurkat, 18 h

[1] = compound: compound 19 (5-tert-butyl-thalidomide)
[2] = compound: compound 22 (5-morpholino-thalidomide)
[3] = compound: compound 33 (diphenyl IMiD analogue)
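Also: pooled lentiviral library of zinc finger degron-EGFP fusions in mCherry-positive Jurkat cells, FACS-sorted after compound exposure, with degron abundance counted by next-generation sequencing.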

Sequence	log2 fold change of degron read counts [1]	log2 fold change of degron read counts [2]	log2 fold change of degron read counts [3]	log2 fold change of degron read counts (compound: thalidomide)
B1	-2.2	-2.79	-2.43	-2.17
B2	-2.02	-1.96	-2.15	-1.68
B3	-2.25	-1.8	-0.854	1.41
B4	-3.32	-2.94	-2.31	-1.67
B5	-2.93	-3.5	-1.12	-2.52
B6	-2.93	-3.88	-2.79	-3.22
B7	-1.82	-2.32	-2.31	-2.01
B8	-2.73	-1.99	-0.856	-0.602
B9	1.59	0.752	1.65	0.961
B10	-1.45	-1.65	-1.16	-0.846
B11	3.72	3.7	2.91	1.64
B12	2.5	2.8	2.23	3.75
B13	3.35	2.7	2.35	2.35
B14	3.13	2.67	1.52	0.22
B15	3.56	2.8	2.11	1.64
B16	3.07	2.12	1.77	1.03
B17	3.18	0.784	0.437	1.24
B18	1.57	-0.809	-2.2	-0.268
B19	1.61	1.94	2.9	2
